Bioassay records from PubChem.
In the library only some 11% were active in any assay of this set; here they are far more common.
Coupling enz – qHTS Assay for Inhibitors of Fructose-1,6-bisphosphate Aldolase from Giardia Lamblia: Coupling assay counterscreen | activity change, negative = inhibition, % at 58.2 µM, hits read low | actives 0.67% (n = 290,000) | AID 2472, 2010 | coupling enzyme system counterscreen, AmpLite Red fluorescence; in the data active = activity change below about -30%
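Fluorescence at 525 nm excitation and 598 nm emission measured inhibition of the coupled detection system without aldolase. Compounds (at 57.5 uM final) were preincubated 10 min at room temperature with coupling enzyme reagent before a 20 min substrate/AmpLite Red step.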
Tau fibril ThT – qHTS for Inhibitors of Tau Fibril Formation, Thioflavin T Binding | recombinant tau K18 P301L, heparin-induced fibrillization, ThT fluorescence | Microtubule-associated protein tau (Homo sapiens), P10636 | actives 2.1% (n = 270,000) | Potency, µM (top dose mostly 57.4 µM), actives largely listed as inhibitors; note: nearly all actives have a fitted effect of over 55% in size
Target sequence (P10636 561-689 P618L limits assumed): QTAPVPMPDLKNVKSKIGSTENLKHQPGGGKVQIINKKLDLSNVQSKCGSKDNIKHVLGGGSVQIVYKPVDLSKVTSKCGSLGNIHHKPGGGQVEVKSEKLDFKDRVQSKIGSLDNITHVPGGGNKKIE
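Recombinant human tau K18 fragment […] carrying P301L, 15 uM unlabeled plus 0.24 uM Alexa 594-labeled, was fibrillized with 20 uM heparin in 100 mM sodium acetate pH 7 for 6 hr at 37 C; 30 uM ThT fluorescence read after 1 hr.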
Sfp inh – qHTS Assay for Inhibitors of Bacillus subtilis Sfp phosphopantetheinyl transferase (PPTase). AID 1490, 2009. actives 3.5% (n = 310,000). Potency, µM, actives largely listed as inhibitors. Biochemical Sfp PPTase activity, qHTS. 4'-phosphopantetheinyl transferase ffp (Bacillus subtilis), Q9F4F7;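 note: the enzyme is Sfp with the accession as filed and its product quenches rhodamine fluorescence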
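Fluorescence-quenching assay: 15 nM Sfp-PPTase preincubated 15 min at room temperature with compound, then 5 uM rhodamine-CoA and 12.5 uM BHQ-2-labelled YbbR peptide added. Fluorescence (ex 525/em 598 nm) read at start and after 30 min; difference gives rate.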
Tau FP inhib – qHTS for Inhibitors of Tau Fibril Formation, Fluorescence Polarization; Microtubule-associated protein tau (Homo sapiens), P10636; K18 P301L tau heparin fibrillization, Alexa594 FP, 6 h; Potency, µM (titrated, usually from 57.7 µM), hits mostly inhibitors; actives 0.39% (n = 280,000); AID 1468, 2008; note: nearly all actives have a fitted effect of over 55% in size
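K18 P301L tau (15 uM unlabeled/0.24 uM Alexa 594-labeled, final) + compound + heparin 20 uM final; 100 mM NaOAc pH 7; 6 hr 37 C; ThT 30 uM final added, 1 hr RT; FP ex 555/em 632 nm.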
Tau fluor cs – Counterscreen qHTS for Inhibitors of Tau Fibril Formation, Fluorescence Polarization; tau K18 P301L (four-repeat tau fragment) Alexa594 fluorescence, heparin fibrillization; Potency, µM (doses to about 57.7 µM); actives 0.93% (n = 280,000); note: nearly all actives have a fitted effect of over 55% in size
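Human K18 P301L tau (15 uM unlabeled plus 0.24 uM Alexa 594-labeled, final) in 100 mM sodium acetate pH 7 was mixed with compound and 20 uM heparin and incubated 6 hr at 37 C.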
G9a inh – qHTS Assay for Inhibitors of Histone Lysine Methyltransferase G9a; Histone-lysine N-methyltransferase EHMT2 (Homo sapiens), Q96KQ7; G9a H3K9 monomethylation, AlphaScreen, 2 h; Potency, µM (highest dose often 102 µM), actives largely listed as inhibitors; actives 8.8% (n = 350,000); AID 504332, 2011; note: nearly all actives have a fitted effect of over 75% in size
Target sequence (Q96KQ7 913-1193 limits assumed): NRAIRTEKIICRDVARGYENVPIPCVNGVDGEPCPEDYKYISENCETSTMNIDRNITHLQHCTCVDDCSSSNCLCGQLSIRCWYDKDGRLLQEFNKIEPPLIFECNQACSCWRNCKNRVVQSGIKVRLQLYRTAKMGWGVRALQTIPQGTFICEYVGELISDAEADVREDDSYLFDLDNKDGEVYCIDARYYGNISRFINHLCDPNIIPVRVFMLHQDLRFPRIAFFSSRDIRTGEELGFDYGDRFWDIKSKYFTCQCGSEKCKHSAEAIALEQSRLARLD
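Compounds were preincubated with 20 nM G9a for 15 min, after which biotinylated H3K9 peptide (500 nM) and SAM (20 uM) started a 2 h room-temperature reaction. Monomethylated product was quantified by antibody-based AlphaScreen chemiluminescence.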
A number is an active result; - = inactive; ? = inconclusive; . = not tested or not shown; [ ] = dose if it differs, or a comment. Unless noted, calls come from the whole dose curve; as a rule, active = well fitted curve in the direction sought with a large enough effect; inconclusive = small, poorly fitted or top-dose-only effect, or another doubt; inactive = no such curve, though single readings can be large; an effect the other way counts as inactive or inconclusive.

SMILES	Coupling enz	Tau fibril ThT	Sfp inh	Tau FP inhib	Tau fluor cs	G9a inh
CCN(CC)c1ccc(NC(=O)COc2ccccc2C#N)cc1S(=O)(=O)Nc1ccc(OC)cc1	-	-	-	-	?	?
COC(=O)c1[nH]c2cc(C)ccc2c1NC(=O)CN1CCc2cc(OC)c(OC)cc2C1	-	?	-	-	?	-
CCC(C)c1ccc(-n2c(=O)c3ccccc3n3c(=S)[nH]nc23)cc1 (centres undefined)	-	.	?	.	.	1.1µM
COc1ccc(C2C=C(c3ccccc3)Nc3nc(NC(=O)c4ccc(C)cc4)nn32)cc1 (centres undefined)	.	-	.	-	-	-
O=C(NCc1n[nH]c(=S)n1-c1ccc(Br)cc1)c1cccs1	-	-	-	-	-	10µM
O=S(=O)(/N=C(\Sc1ccc(Cl)cc1)c1ccccc1)c1ccccc1	-	35µM	56µM	?	-	-[12.7 µM]
Nc1nc2c(s1)COc1ccccc1-2	-	-	15.8µM	-	-	31.6µM
CCOc1ccccc1NC(=O)CN1C(=O)C2(SCC(=O)N2c2cccc(F)c2)c2ccccc21 (centres undefined)	.	-	.	-	-	-
CCCC(=O)Nc1c2c(nc3ccccc13)N(c1ccccc1)CC2	-	-	-	-	-	-
CCOC(=O)c1ccc(NC(=O)c2cc3sccc3n2Cc2ccc(Cl)cc2)cc1	.	?	.	?	-	-
C/C(=N\NC(=S)Nc1ccccc1C)C1Cc2ccccc2C(=O)O1 (centres undefined)	-	-	-	-	-	50.1µM
CC(C)(C)C1=Nn2c(nnc2-c2ccccc2F)SC1	-	-	-	-	-	-
Cc1nnc2ccc(-c3cccc(NS(=O)(=O)c4ccccc4[N+](=O)[O-])c3)nn12	.	.	.	.	.	50.1µM
CCNC(=S)NNC(=O)c1cc(-c2cccc(C)c2)nc2ccccc12	-	-	-	?	-	?
COc1ccc(Nc2cc(C(=O)NCc3ccccc3)c3ccccc3n2)cc1	.	-	.	?	?	-
CC1(C)Cc2c(sc3[nH]c(=S)n(Cc4ccco4)c(=O)c23)CO1	-	28µM	14µM	?	-	50µM
Cc1ccc(-n2c(-c3ccccc3)n[nH]c2=S)cc1	-	-	79µM	-	-	0.89µM
COc1ccc(NC(=O)CSc2cn(CC(=O)N3CCOCC3)c3ccccc23)cc1OC	.	?	.	-	-	-
O=C(CN1CCN(C(C(=O)Nc2ccc(F)cc2)c2ccccc2)CC1)NC1CC1 (centres undefined)	.	.	.	.	.	-[12.7 µM]
